Measured values as given in the supplement of paper PMC8728848.
The sample as a whole holds a higher share of the strongest signals than the screen did.

Legend:
Assay in all cases: glycan array binding signal (z-score within array); higher = stronger binding
Details in all cases: glycan notation: IUPAC condensed, linker removed
[1] = molecular target: Gal(b1-4)GlcNAc(b1-3)Gal(b1-4)GlcNAc(b1-3)GalNAc
How it was run: (§1)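 Arrays were curated from the Consortium for Functional Glycomics database, 3228 in total, and kept only where the protein sequence was available. Binding is expressed as a within-array Z-score. This score was averaged across arrays of the same protein sequence at different concentrations or buffers and across linkers, and negative values can be read as non-binding.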

[2] = molecular target: Gal(b1-4)GlcNAc(b1-3)[Fuc(a1-3)GlcNAc(b1-6)]Gal(b1-4)Glc
How it was run: as §1

Gal(b1-4)GlcNAc6P = molecular target: Gal(b1-4)GlcNAc6P
How it was run: as §1

Gal6S(b1-4)Glc = molecular target: Gal6S(b1-4)Glc
How it was run: as §1

[3] = molecular target: GalNAc(a1-3)GalNAc(b1-3)Gal(a1-4)Gal(b1-4)Glc
How it was run: as §1

[4] = molecular target: GalNAc(b1-3)Gal(a1-6)Gal(b1-4)Glc
How it was run: as §1

[5] = molecular target: GalNAc(b1-4)GlcNAc(b1-2)Man(a1-3)[GalNAc(b1-4)GlcNAc(b1-2)Man(a1-6)]Man(b1-4)GlcNAc(b1-4)GlcNAc
How it was run: as §1

[6] = molecular target: GlcNAc(b1-3)Gal(b1-4)GlcNAc(b1-2)Man(a1-3)[GlcNAc(b1-3)Gal(b1-4)GlcNAc(b1-2)Man(a1-6)]Man(b1-4)GlcNAc(b1-4)GlcNAc
How it was run: as §1

[7] = molecular target: GlcNAc(b1-3)Gal(b1-4)GlcNAc(b1-3)Gal(b1-4)GlcNAc(b1-3)Gal(b1-4)GlcNAc(b1-2)Man(a1-3)[GlcNAc(b1-3)Gal(b1-4)GlcNAc(b1-3)Gal(b1-4)GlcNAc(b1-3)Gal(b1-4)GlcNAc(b1-2)Man(a1-6)]Man(b1-4)GlcNAc(b1-4)GlcNAc
How it was run: as §1

[8] = molecular target: GlcNAc(b1-3)Gal(b1-4)GlcNAc(b1-3)Gal(b1-4)GlcNAc(b1-3)Gal(b1-4)GlcNAc(b1-2)Man(a1-3)[GlcNAc(b1-3)Gal(b1-4)GlcNAc(b1-3)Gal(b1-4)GlcNAc(b1-3)Gal(b1-4)GlcNAc(b1-2)Man(a1-6)]Man(b1-4)GlcNAc(b1-4)[Fuc(a1-6)]GlcNAc
How it was run: as §1

[9] = molecular target: GlcNAc(b1-3)[GlcNAc(b1-6)]Gal(b1-4)GlcNAc
How it was run: as §1

[10] = molecular target: GlcNAc(b1-4)GlcNAc(b1-4)GlcNAc
How it was run: as §1

[11] = molecular target: GlcNAc(b1-4)[GlcNAc(b1-6)]GalNAc
How it was run: as §1

[12] = molecular target: GlcNAc(b1-6)Gal(b1-4)GlcNAc
How it was run: as §1

[13] = molecular target: Man(a1-3)[Man(a1-6)]Man(a1-6)[Man(a1-3)]Man(b1-4)GlcNAc(b1-4)GlcNAc
How it was run: as §1

[14] = molecular target: Neu5Ac(a2-3)Gal(b1-3)GalNAc
How it was run: as §1

[15] = molecular target: Neu5Ac(a2-3)Gal(b1-3)GlcNAc(b1-2)Man(a1-3)[Neu5Ac(a2-3)Gal(b1-3)GlcNAc(b1-2)Man(a1-6)]Man(b1-4)GlcNAc(b1-4)GlcNAc
How it was run: as §1

[16] = molecular target: Neu5Ac(a2-3)Gal(b1-3)GlcNAc(b1-6)GalNAc
How it was run: as §1

[17] = molecular target: Neu5Ac(a2-3)Gal(b1-3)[Fuc(a1-4)]GlcNAc(b1-3)Gal(b1-4)[Fuc(a1-3)]GlcNAc
How it was run: as §1

[18] = molecular target: Neu5Ac(a2-3)Gal(b1-4)GlcNAc(b1-3)Gal(b1-4)GlcNAc(b1-3)Gal(b1-4)GlcNAc(b1-2)Man(a1-3)[Neu5Ac(a2-3)Gal(b1-4)GlcNAc(b1-3)Gal(b1-4)GlcNAc(b1-3)Gal(b1-4)GlcNAc(b1-2)Man(a1-6)]GalNAc
How it was run: as §1

[19] = molecular target: Neu5Ac(a2-3)Gal(b1-4)GlcNAc(b1-6)[Neu5Ac(a2-3)Gal(b1-3)]GalNAc
How it was run: as §1

[20] = molecular target: Neu5Ac(a2-3)Gal6S(b1-4)[Fuc(a1-3)]GlcNAc
How it was run: as §1

Neu5Ac(a2-6)Gal(b1-4)Glc = molecular target: Neu5Ac(a2-6)Gal(b1-4)Glc
How it was run: as §1

[21] = molecular target: Neu5Ac(a2-6)Gal(b1-4)GlcNAc(b1-2)Man(a1-3)[Man(a1-6)]Man(b1-4)GlcNAc(b1-4)GlcNAc
How it was run: as §1

[22] = molecular target: Neu5Ac(a2-6)Gal(b1-4)GlcNAc(b1-3)Gal(b1-4)GlcNAc
How it was run: as §1

[23] = molecular target: Neu5Ac(a2-6)Gal(b1-4)GlcNAc(b1-6)[Gal(b1-3)]GalNAc
How it was run: as §1

[24] = molecular target: Neu5Ac(a2-8)Neu5Ac(a2-8)Neu5Ac(a2-3)Gal(b1-4)Glc
How it was run: as §1

[25] = molecular target: Neu5Gc(a2-6)Gal(b1-4)GlcNAc
How it was run: as §1

B1: rCnSL-proA (Clitocybe nebularis) (protein)
chain: AAFFSLVVLLALLPFGIHASALPSTELTPRVNPNLPGPNDVFVGFRGTNNIVGAIYEKDGIKDTPLNNGADAEMGPGSYITDGLFTARIFASGSAGNNPGTTATVCKIYASGVQWRGAPKGYIPVAYFGNGPTAEQRRQTYLRTLGLPGTAIRFGNLNTNPGQGPTAPRQMVVPPGPLRSLLKASCFPAADTRLPQTLHYFEKRVDWNIITAADSQTWGH
With B1 the “glycan array binding signal (z-score)” value [1] was 1.57, the “glycan array binding signal (z-score)” value [2] was 0.661 and the “glycan array binding signal (z-score)” value (Gal(b1-4)GlcNAc6P) was -1.27. The “glycan array binding signal (z-score)” value (Gal6S(b1-4)Glc) was -0.662, the “glycan array binding signal (z-score)” value [3] was -0.574 and the “glycan array binding signal (z-score)” value [4] was 0.329. For the same binder, the “glycan array binding signal (z-score)” value [5] was 3.42, the “glycan array binding signal (z-score)” value [6] was 0.077 and the “glycan array binding signal (z-score)” value [7] was -0.215. For the same binder, the “glycan array binding signal (z-score)” value [8] was 0.698, the “glycan array binding signal (z-score)” value [9] was -0.723 and the “glycan array binding signal (z-score)” value [10] was -0.208. For the same binder, the “glycan array binding signal (z-score)” value [11] was -0.002, the “glycan array binding signal (z-score)” value [12] was -0.312 and the “glycan array binding signal (z-score)” value [13] was 0.14. The “glycan array binding signal (z-score)” value [14] was -0.476, the “glycan array binding signal (z-score)” value [15] was 5.37 and the “glycan array binding signal (z-score)” value [16] was 0.201. The “glycan array binding signal (z-score)” value [17] was -0.238, the “glycan array binding signal (z-score)” value [18] was 4.1 and the “glycan array binding signal (z-score)” value [19] was -0.211. For the same binder, the “glycan array binding signal (z-score)” value [20] was -0.672, the “glycan array binding signal (z-score)” value (Neu5Ac(a2-6)Gal(b1-4)Glc) was -0.233 and the “glycan array binding signal (z-score)” value [21] was -0.337. The “glycan array binding signal (z-score)” value [22] was -0.269, the “glycan array binding signal (z-score)” value [23] was -0.387 and the “glycan array binding signal (z-score)” value [24] was -0.436. For the same binder, the “glycan array binding signal (z-score)” value [25] was -0.088.
